Laboratory results as given in PubChem BioAssay (NCATS).
Inconclusive results are not listed. Active and inactive are the calls of the source. Calls come from the whole dose curve; as a rule, active = well fitted inhibition curve with a large enough effect; inconclusive = small, poorly fitted or top-dose-only effect; inactive = flat fitted curve, though single readings scatter.

How the values were obtained:
Experiment in all cases: qHTS profiling for inhibitors of Plasmodium falciparum proliferation (AID 504749); note: nearly all actives have a fitted effect of over 60% in size
Conditions in all cases: P. falciparum in erythrocytes, SYBR Green DNA, 72 h; series mostly up to 28.7 µM
[1] = tested on: DFO2036
How it was run: (§1)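 Each compound contacts P. falciparum-infected red blood cells for 72 h at 37 C; lysis buffer (Tris, EDTA, saponin, Triton X, SYBR Green I) is added and fluorescence measured next morning; values normalized to controls.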

[2] = tested on: DIV14
How it was run: as §1

[3] = tested on: DIV17
How it was run: as §1

[4] = tested on: DIV30
How it was run: as §1

[5] = tested on: Dd2
How it was run: as §1

[6] = tested on: ECU
How it was run: as §1

[7] = tested on: FAB9
How it was run: as §1

[8] = tested on: GB4
How it was run: as §1

[9] = tested on: HB3
How it was run: as §1

[10] = tested on: ICS
How it was run: as §1

Measured: Potency
Potency is the fitted concentration of half-maximal effect.

NC(N)=NC(N)=NCCc1ccccc1
inactive: all assays above

COc1ncnc(NS(=O)(=O)c2ccc(N)cc2)c1OC
inactive: all assays above

Nc1nc(N)nc(-c2cc(Cl)ccc2Cl)n1
inactive: all assays above

Cc1ncc([N+](=O)[O-])n1CCO
inactive: all assays above

CNS(=O)(=O)Cc1ccc2[nH]cc(CCN(C)C)c2c1
inactive: all assays above

COc1nc(N)nc2c1ncn2[C@@H]1O[C@H](CO)[C@@H](O)[C@@H]1O
inactive: all assays above

CCCc1cc(C(N)=S)ccn1
inactive: all assays above

CCOCC(O)COc1ccc(NC(=O)CC[S+](C)C)cc1 (configuration not stated)
not listed: [10]
inactive: all other assays above

CN(C)c1ccc(C(=C2C=CC(=[N+](C)C)C=C2)c2ccc(N(C)C)cc2)cc1
active: [1] 199 nM | [2] 478 nM | [3] 601 nM | [4] 478 nM | [5] 158 nM | [6] 355 nM | [7] 355 nM | [8] 239 nM | [9] 631 nM | [10] 251 nM

CCc1c2c(nc3ccc(OC(=O)N4CCC(N5CCCCC5)CC4)cc13)-c1cc3c(c(=O)n1C2)COC(=O)[C@]3(O)CC
inactive: all assays above

N=C(N)c1ccc(OCCCCCOc2ccc(C(=N)N)cc2)cc1
active: [1] 1000 nM | [2] 269 nM | [3] 426 nM | [4] 1690 nM | [5] 501 nM | [6] 2000 nM | [7] 794 nM | [8] 338 nM | [9] 1260 nM | [10] 1000 nM

COc1cc(NS(=O)(=O)c2ccc(N)cc2)nc(OC)n1
not listed: [10]
inactive: all other assays above

Nc1[nH]c(=O)ncc1F
inactive: all assays above

Cc1noc(NS(=O)(=O)c2ccc(N)cc2)c1C
inactive: all assays above

COc1cnc(NS(=O)(=O)c2ccc(N)cc2)nc1
inactive: all assays above

CCc1cc(C(N)=S)ccn1
inactive: all assays above

Cc1nnc(NS(=O)(=O)c2ccc(N)cc2)s1
inactive: all assays above

COc1ccc2cc3[n+](cc2c1OC)CCc1cc2c(cc1-3)OCO2
active: [1] 891 nM | [2] 849 nM | [3] 1070 nM | [4] 1350 nM | [5] 794 nM | [6] 1410 nM | [7] 708 nM | [8] 675 nM | [9] 1780 nM | [10] 1120 nM

CC1=NN(c2ccccc2)C(=O)C1
not listed: [10]
inactive: all other assays above

Nc1nc(N)c2nc(CNc3ccc(C(=O)NC(CCC(=O)O)C(=O)O)cc3)cnc2n1 (configuration not stated)
inactive: all assays above

O=C(O)c1cc(=O)[nH]c(=O)[nH]1
inactive: all assays above
